Source: PubChem (National Center for Advancing Translational Sciences (NCATS))
BLM inh – qHTS Assay for Inhibitors of Bloom's syndrome helicase (BLM). AID 2528, 2010. recombinant BLM DNA unwinding, fluorescence dequenching. Potency, µM (doses to about 56.1 µM), without a hit: top-dose activity change, negative = inhibition, hits mostly inhibitors. 350,000 compounds, 0.2% hits;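 further: plate controls were vehicle for no effect and no enzyme for full effect; nearly all actives have a fitted effect of over 35% in size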
KDM4E inh – qHTS Assay for Inhibitors of Human Jumonji Domain Containing 2E (JMJD2E). 230,000 compounds, 1.6% hits. JMJD2E catalytic domain, FDH-coupled NADH fluorescence (FDH is formaldehyde dehydrogenase). Lysine-specific demethylase 4E (Homo sapiens), B2RXH2. Potency, µM (series often up to 57.1 µM), for inactives: top-dose activity change, negative = inhibition, actives largely listed as inhibitors; active means well fitted inhibition curve with a large enough effect, not every such curve was filed as active; inconclusive means small, poorly fitted or top-dose-only effect, or another doubt; inactive means no such curve, though single readings can be large or run the other way;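 further: 0% = wells with enzyme and -100% = buffer wells without enzyme; nearly all actives have a fitted effect of over 50% in size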
Target sequence (B2RXH2 1-337 limits assumed): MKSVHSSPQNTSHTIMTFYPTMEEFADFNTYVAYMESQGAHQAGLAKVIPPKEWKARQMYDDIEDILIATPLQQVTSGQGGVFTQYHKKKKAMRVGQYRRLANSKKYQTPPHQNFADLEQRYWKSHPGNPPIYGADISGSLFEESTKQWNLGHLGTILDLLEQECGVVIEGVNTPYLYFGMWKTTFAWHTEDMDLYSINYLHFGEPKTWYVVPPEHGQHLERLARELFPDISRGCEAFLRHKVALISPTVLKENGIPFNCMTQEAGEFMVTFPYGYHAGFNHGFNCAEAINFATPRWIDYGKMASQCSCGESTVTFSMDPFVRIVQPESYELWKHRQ
L3MBTL1 block – qHTS Assay for the Inhibitors of L3MBTL1; Lethal(3)malignant brain tumor-like protein 1 (Homo sapiens), Q9Y468; AlphaScreen L3MBTL1–H3K9me1 peptide binding; Potency, µM (doses to about 57.1 µM), for the others: at the top dose activity, negative = inhibition, most hits filed as inhibitors; 230,000 compounds, 0.66% hits; further: nearly all actives have a fitted effect of over 60% in size
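First, the protein-peptide complex forms for 30 min at room temperature (L3MBTL1 50 nM, biotinylated H3K9me1 peptide 75 nM). Next, compounds are pin-transferred and incubated 30 min. Finally, AlphaScreen beads are added and read after 30 min.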
APE1 inh-1 – qHTS Assay for Inhibitors of the Human Apurinic/apyrimidinic Endonuclease 1 (APE1); DNA repair nuclease/redox regulator APEX1 (Homo sapiens), P27695; recombinant APE1, TAMRA/BHQ-2 abasic DNA cleavage fluorescence; Potency, µM (highest dose often 65.8 µM), inactives show at the top dose activity change, negative = inhibition, usual class: inhibitors; 350,000 compounds, 0.35% hits;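 further: plate controls were vehicle for no effect and reference inhibitor for full effect; nearly all actives have a fitted effect of over 55% in size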
Target sequence (P27695 whole entry, looked up): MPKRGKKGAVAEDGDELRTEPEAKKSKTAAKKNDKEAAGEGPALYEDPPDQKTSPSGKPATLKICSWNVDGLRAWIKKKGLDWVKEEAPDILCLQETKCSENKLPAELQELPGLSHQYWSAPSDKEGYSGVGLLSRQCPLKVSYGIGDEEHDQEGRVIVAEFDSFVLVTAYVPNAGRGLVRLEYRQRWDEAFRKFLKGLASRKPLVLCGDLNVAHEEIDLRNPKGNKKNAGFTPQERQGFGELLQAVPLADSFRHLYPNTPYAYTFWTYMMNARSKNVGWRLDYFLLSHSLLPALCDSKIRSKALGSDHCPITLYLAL
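APE1 at 0.75 nM final was preincubated with compound 15 min at room temperature, then 50 nM double-stranded THF abasic-site substrate (5'-TAMRA/3'-BHQ-2) was added. Fluorescence (ex 525/em 598 nm) was read kinetically; third-minus-first read gave activity.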
RGS12 GoLoco inh – qHTS Assay for Inhibitors of RGS12 GoLoco Motif Activity (Red Fluorophore); Guanine nucleotide-binding protein G(i) subunit alpha-1 (Homo sapiens), P63096; Gai1:RGS12 GoLoco peptide FP, rhodamine, 10 min; Potency, µM (series often up to 61.6 µM), for the others: at the top dose activity, negative = inhibition, hits mostly inhibitors; 230,000 compounds, 0.44% hits; AID 880, 2007; active means well fitted inhibition curve with a large enough effect, not every such curve was filed as active; inactive means no such curve, though single readings can be large or run the other way; further: nearly all actives have a fitted effect of over 30% in size
RECQ1 helicase – qHTS Assay for Inhibitors of RecQ-Like Dna Helicase 1 (RECQ1). ATP-dependent DNA helicase Q1 (Homo sapiens), P46063. RECQ1 DNA unwinding, red fluorescence kinetic read. Potency, µM (titrated, usually from 57.3 µM), for the others: at the top dose activity, negative = inhibition, most hits filed as inhibitors. 240,000 compounds, 0.54% hits;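 further: plate controls were vehicle for no effect and no enzyme for full effect; nearly all actives have a fitted effect of over 30% in size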
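50 nM RECQ1T1 preincubated 15 min with compound in Tris pH 8.0 buffer with MgCl2, DTT, Tween-20 and 2.5 ug/ml poly(dI-dC); started with 200 nM TAMRA/BHQ-2 forked duplex and 2 mM ATP. Unwinding read as fluorescence (525/598 nm), two reads 2 h apart.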
APE1 dye cs – Counterscreen for APE1 Inhibitors: Fluorescent Dye Displacement Assay | shares compounds with APE1 inh-1 | DNA fluorescent dye displacement counterscreen, fluorescence | Potency, µM (titrated, usually from 28.5 µM), without a hit: at the highest dose activity change, negative = inhibition, usual class: inhibitors | 480 compounds, 7% hits;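 further: loss of thiazole orange fluorescence as the dye is displaced from duplex DNA; 0% = ThO with dsDNA and no compound and -100% = ThO without dsDNA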
Endo IV inh – Counterscreen for APE1 Inhibitors: qHTS Assay for Inhibitors of Endonuclease IV | shares compounds with APE1 inh-1 | E. coli Endo IV, fluorogenic AP-site DNA cleavage | Potency, µM (doses to about 27.1 µM), for inactives: at the top dose activity change, negative = inhibition, hits mostly inhibitors | 560 compounds, 4% hits;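 further: plate controls were uninhibited enzyme wells for no effect and no enzyme buffer wells for full effect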
APE1 inh-2 – Confirmation qHTS Assay for Inhibitors of the Human Apurinic/apyrimidinic Endonuclease 1 (APE1). shares compounds with APE1 inh-1. Potency, µM (highest dose often 57.1 µM), for inactives: at the highest dose activity change, negative = inhibition, actives largely listed as inhibitors. 750 compounds, 44% hits. purified APE1, fluorogenic abasic-site DNA cleavage; further: nearly all actives have a fitted effect of over 30% in size
APE1 FP inh – qHTS FP-Based Assay for Inhibitors of the Human Apurinic/apyrimidinic Endonuclease 1 (APE1); shares compounds with APE1 inh-1; APE1 binding to TAMRA-labelled double-stranded DNA, fluorescence polarization displacement; Potency, µM (titrated, usually from 28.5 µM), inactives show at the highest dose activity, negative = inhibition, actives largely listed as inhibitors; 480 compounds, 7% hits; AID 2573, 2010
The depositor's hits bear a star; i = inactive; ? = inconclusive; . = not tested or not shown; ! = repeats disagree; [ ] = another dose, or the depositor's remark. Many of the other results were omitted from the sample, so hits are more common in it than they were. Unless noted, the call rests on the fitted dose curve; in most records, active means well fitted curve in the direction sought with a large enough effect; inconclusive means small, poorly fitted or top-dose-only effect, or another doubt; inactive means no such curve, though single readings can be large; an effect the other way counts as inactive or inconclusive. Unless noted, on the % scale 0 is the no-effect control and ±100 the full control effect; potency means the concentration at half of the fitted maximal effect.

SMILES | BLM inh | KDM4E inh | L3MBTL1 block | APE1 inh-1 | RGS12 GoLoco inh | RECQ1 helicase | APE1 dye cs | Endo IV inh | APE1 inh-2 | APE1 FP inh
CC(C)(C)C(=O)[C@@H]1[C@@H]2C(=O)N(Cc3ccccc3)C(=O)[C@@H]2[C@H]2c3ccccc3C=CN12 | -12% | -26% | . | ? | 43% | -24% | . | . | -14% | .
COc1cccc2c1CCC1CC(=O)CC[C@@]21C (stereo partly drawn) | -9% | -19% | . | 1% | 7% | -5% | . | . | . | .
COc1cc2c(Nc3ccc(Br)cc3F)ncnc2cc1OCC1CCN(C)CC1 | 79% | . | . | . | . | . | . | . | . | .
O=C(Nc1nccs1)c1cn(-c2ccccc2)nc1-c1ccncc1 | -15% | ? | -4%[11.4 µM] | 7% | 13% | -12% | . | . | -17% | .
Cc1ncc(CO)c(/C=N/NC(=O)c2cc(O)c(O)c(O)c2)c1O | 5.6µM* | 13µM* | 1.6µM* | 4µM* | 11% | 14µM* | -10% | 156% | ? | 5%
COc1ccc(CC(=O)Nc2ccc(S(=O)(=O)N(C)C)cc2)cc1OC | -3% | 10% | 2% | -2% | 15% | -2% | . | . | . | .
Cc1ccc(S(=O)(=O)N2CCN(C(=O)CSc3ncn[nH]3)CC2)c(C)c1 | . | . | 4% | -2% | . | . | . | . | . | .
O=C1NN(c2ccccc2)C(=O)/C1=C/c1ccc(-c2ccc(Cl)c(C(=O)O)c2)o1 | -11% | ? | . | 13µM* | -10% | ? | ? | -4% | 22µM* | ?
NS(=O)(=O)c1ccc(N=Nc2ccc(=O)[nH]c2O)cc1 | -3% | -7% | ? | 16µM* | -51% | 0% | . | . | ? | .
COc1ccc(C(=O)c2ccsc2N)cc1 | -3% | . | . | 21% | . | . | . | . | . | .
COc1ccc(C(=O)c2ccc(CC#N)s2)cc1 | -5% | 5% | -11% | 1% | 12% | -1% | . | . | -25% | .
CC(C)CCCC(C)N (stereo not drawn) | 2% | . | . | . | . | . | . | . | . | .
NC(=O)c1cc[n+](CC2=C(C(=O)O)N3C(=O)[C@@H](NC(=O)[C@@H](c4ccccc4)S(=O)(=O)[O-])[C@H]3SC2)cc1 | . | ? | . | ? | -16% | -4% | . | 3%[57.1 µM] | -76% | .
O=C1CNC(=O)/C1=C/c1ccc(O)cc1 | 1% | ? | -3% | 0.89µM* | -11% | 1% | 1% | -1% | ? | 11%
CCN(CC)c1ccc2c(c1)C(=O)N(C)C2=O | -3% | -1% | 31% | 3% | -2% | -5% | . | . | . | .
CCc1cccc(C)c1NC(=O)CCCn1c(C)c2cnn(-c3ccccc3)c(=O)c2c1C | -1% | . | . | . | . | . | . | . | . | .
COc1ccccc1NC(=O)CSc1nc(O)cc(=O)n1-c1ccccc1OC | -2% | ? | 18% | 1% | 39% | -4% | . | . | . | .
O=C(O)Cc1ccc(NC(=O)C2CC=CCC2C(=O)O)cc1 (stereo not drawn) | -2% | 4% | ? | 20µM* | -3% | -4% | . | . | -36% | .
O=C(Nc1c(C(=O)Nc2ccccc2F)oc2ccccc12)c1cc2ccccc2o1 | 0% | . | . | . | . | . | . | . | . | .
COc1ccc2c(c1)c(=O)oc1cc(OCC(=O)N3CCC(C)CC3)ccc12 | -28% | ? | ? | 16µM* | 20% | 40µM* | -9% | 0% | 5µM* | ?
CCCCc1nn2c(=O)cc(COC(=O)c3cccc(NC(=O)c4cccc(Cl)c4)c3)nc2s1 | -3% | . | . | . | . | . | . | . | . | .
CC(=O)Nc1ccc(NC(=O)C(C)OC(=O)/C(C#N)=C/c2ccc(N(C)C)cc2)cc1 (stereo not drawn) | . | . | -1% | -27% | . | . | . | . | . | .
Cc1cc[n+](-c2[nH]c(=O)sc2/C=N/N=C(\[O-])c2ccccc2)cc1C | -14% | -22% | -20% | 18µM* | 4% | 28µM* | 141% | 8% | ? | -7%
Cc1nc2ccccc2oc1=O | 4% | 5% | . | 3% | 0% | i | . | . | . | .
CC1(C)CC(=O)c2cc(-c3nc(-c4ccc(Cl)cc4)cs3)c(=O)[nH]c2C1 | -4% | . | . | . | . | . | . | . | . | .
O=C(Nc1cccnc1)c1cnn2c1NC(=C1CC1)C=C2C(F)F | . | . | . | 41% | . | . | . | . | . | .
Cc1ccc(CN(Cc2ccco2)C(=O)COc2ccc(Cl)cc2)o1 | -7% | . | . | . | . | . | . | . | . | .
Nc1nc(Cl)nc2c1ncn2[C@@H]1O[C@H](CO)[C@H](O)[C@H]1O | . | 6% | . | -3% | 14% | -6% | . | -6%[57.1 µM] | -28% | .
Oc1ccc(Nc2nc(-c3ccccc3)nc3ccccc23)cc1 | -6% | . | . | -7% | . | . | . | . | . | .
O=c1c2ccccc2nc(COc2ccccc2)n1/N=C/c1ccc(O)c(O)c1 | -26% | ? | . | ? | 2% | 28µM* | ? | 51% | ? | 7%
